In PubChem BioAssay AID588849 (Broad Institute, 2011):
Measured potencies and affinities stand elsewhere. Calls of active or inactive are those of the source. How the calls were made is not given here.

target: CAAX prenyl protease 2 (Homo sapiens) (UniProt Q9Y256); experiment: human Rce1 protease inhibitors, dose response, biochemical, yeast membranes, quenched-peptide fluorescence, cherry-pick (AID 588849); settings: yeast membrane fractions expressing human Rce1, quenched-peptide fluorescence, 4 h; series mostly up to 10 µM
Sequence (Q9Y256 whole entry, looked up): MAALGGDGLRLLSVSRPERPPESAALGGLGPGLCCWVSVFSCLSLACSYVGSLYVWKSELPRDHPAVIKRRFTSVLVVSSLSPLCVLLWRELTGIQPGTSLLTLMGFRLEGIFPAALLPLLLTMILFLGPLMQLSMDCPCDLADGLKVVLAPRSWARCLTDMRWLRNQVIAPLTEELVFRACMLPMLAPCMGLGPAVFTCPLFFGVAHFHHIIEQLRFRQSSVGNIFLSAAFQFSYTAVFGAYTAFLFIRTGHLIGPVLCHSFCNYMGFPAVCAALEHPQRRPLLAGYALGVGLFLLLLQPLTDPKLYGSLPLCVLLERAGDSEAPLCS

outcome, inactive:
CCCN(CCC)CCNC(=O)c1cc2c(-c3ccc(Cl)cc3)nn(C)c2s1
Cc1c(Cc2ccccc2)c(=O)oc2c(C)c(OCC(=O)N3CCC(C(=O)O)CC3)ccc12
c1ccc(-c2ccc(-c3cn4c(n3)CCC4)cc2)cc1
CCS(=O)(=O)Nc1c(C(=O)O)[nH]c2ccccc12
CCn1cc(/C=C(\NC(=O)c2ccccc2Cl)C(=O)N2CCOCC2)c2ccccc21
N/C(Cc1ccc([N+](=O)[O-])cc1)=N\OC(=O)c1ccc2ccccc2c1
CC1(c2nnc(-c3cccc(Cl)c3)o2)CC(c2cccc(F)c2)=NO1 (stereo not given)
c1ccc(-n2cnnc2SCc2cn3cccnc3n2)cc1
COc1cccc(-c2ccc(-c3noc(-c4ccccc4F)n3)c(OC)n2)c1
CCCNC(=O)c1c(N)n(-c2ccc(S(N)(=O)=O)cc2)c2nc3ccccc3nc12
CC(C)CNC(=O)Nc1ccc(F)c(Cl)c1
COC(=O)C1CCCN1S(=O)(=O)c1ccc2ccccc2c1 (stereo not given)
CCOc1ccc(N(CC(=O)NC2CC3CCC2C3)S(=O)(=O)c2ccccc2)cc1 (stereo not given)
CCC(C)Sc1cc(-c2nc3ccccn3c2NC2CCCCC2)ccc1OC (stereo not given)
CC(=O)Oc1ccc(C(=O)Nc2ccc(S(=O)(=O)NCC3CCCO3)cc2)cc1 (stereo not given)
CC(=O)C(C)Oc1ccc2c3c(c(=O)oc2c1)CCCC3 (stereo not given)
O=C1CCN(Cc2ccccc2)CCN1[C@H](CSc1ccccc1)Cc1ccccc1
COCCNc1nc(N)c([N+](=O)[O-])c(N2CCCCCC2)n1
COc1ccc(S(=O)(=O)NCC2CCCO2)cc1NC(=O)c1ccccc1F (stereo not given)
CC1(C)CC2CC(C)(CN2S(=O)(=O)c2ccc(N)cc2)C1 (stereo not given)
